The record followed here is PubChem BioAssay (NCATS).

Inconclusive results are not listed. Entries that show only a call come without a potency. Unmarked numbers belong to inactive results. The source made the active and inactive calls. Calls follow the shape of the dose curve; as a rule, active = well fitted curve in the direction sought with a large enough effect; inconclusive = small, poorly fitted or top-dose-only effect, or another doubt; inactive = no such curve, though single readings can be large; an effect the other way counts as inactive or inconclusive.

One experiment has as its system HaCat. The experiment can be described thus: Cytotoxic Profiling of Annotated Libraries Using Quantitative High-Throughput Screening (AID 1296008). Also: nearly all actives have a fitted effect of over 60% in size. Also: potency is read from the fitted curve at half-maximal effect. The following applies: Five cell lines viability, CellTiter-Glo ATP luminescence, 48-72 h; max response: hits give low values. A digest of the protocol:
(§1)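 Cytotoxicity was measured as CellTiter-Glo ATP luminescence, read after 10 min at room temperature. Compound treatment of the cells lasted 48 or 72 hr at 37 degrees Celsius in a qHTS format.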
Turning to `O=C(Nc1ncc([N+](=O)[O-])s1)c1ccccc1O`, the molecule was classed as inactive.

As for `Cc1ccc(N2CCN(S(=O)(=O)N3CCCCC3)CC2)c(C)c1`, the molecule was classed as inactive.

`C=C1C(=O)OC2C1CCC1(C)C(O)CC=C(C)C21` (stereo not given): the molecule was called inactive.

As for `C=CCc1ccc(OC(C)Cc2ccc(OC)c(OC)c2)c(OC)c1` (stereo not given), the molecule was called inactive.

Consider `CCOc1ccc(S(=O)(=O)N2CCCCCC2)c2ccccc12`, for which the result was inactive.

Regarding `CC1(C)CC[C@]2(C(=O)O[C@@H]3O[C@H](CO)[C@@H](O)[C@H](O)[C@H]3O)CC[C@]3(C)C(=CCC4[C@@]5(C)CC[C@H](O[C@@H]6O[C@H](C(=O)O)[C@H](O)[C@H](O)[C@H]6O)C(C)(C)C5CC[C@]43C)[C@@H]2C1` (stereo not given in full), the molecule was classed as inactive.

For the molecule `CN1c2c(nc(N)[nH]c2=O)NC[C@@H]1CNc1ccc(C(=O)N[C@@H](CCC(=O)O)C(=O)O)cc1`, the max response is -4.13%.

In the case of `O=C(NCc1cccs1)c1cc2nc(-c3ccco3)cc(C(F)(F)Cl)n2n1`, the result was inactive.

A further experiment deals with KB-3-1. The description is as above. The note with it: Five cell lines viability, CellTiter-Glo ATP luminescence, 48-72 h; max response: hits give low values. In a few lines:
as §1
For orientation: Cellular ATP, detected with luciferase, serves as a proxy for viable cell number.
For the molecule `O=C(Nc1ncc([N+](=O)[O-])s1)c1ccccc1O`, the Potency is 8.2 µM (active).

With `Cc1ccc(N2CCN(S(=O)(=O)N3CCCCC3)CC2)c(C)c1`, the max response is -2.41%.

`C=C1C(=O)OC2C1CCC1(C)C(O)CC=C(C)C21` (stereo not given): the max response is 0.514%.

Regarding `C=CCc1ccc(OC(C)Cc2ccc(OC)c(OC)c2)c(OC)c1` (stereo not given), the max response is -25.6%.

In the case of `CCOc1ccc(S(=O)(=O)N2CCCCCC2)c2ccccc12`, the max response is -18.9%.

Regarding `CC1(C)CC[C@]2(C(=O)O[C@@H]3O[C@H](CO)[C@@H](O)[C@H](O)[C@H]3O)CC[C@]3(C)C(=CCC4[C@@]5(C)CC[C@H](O[C@@H]6O[C@H](C(=O)O)[C@H](O)[C@H](O)[C@H]6O)C(C)(C)C5CC[C@]43C)[C@@H]2C1` (stereo not given in full), the molecule was classed as inactive.

Take `CN1c2c(nc(N)[nH]c2=O)NC[C@@H]1CNc1ccc(C(=O)N[C@@H](CCC(=O)O)C(=O)O)cc1`: the result was inactive.

On to `O=C(NCc1cccs1)c1cc2nc(-c3ccco3)cc(C(F)(F)Cl)n2n1`, for which the max response is 3.07%.

For a further experiment, the system named is NIH3T3. Described as above. The following applies: Five cell lines viability, CellTiter-Glo ATP luminescence, 48-72 h; max response: hits give low values. A digest of the protocol:
as §1
On to `O=C(Nc1ncc([N+](=O)[O-])s1)c1ccccc1O`, for which the molecule was classed as inactive.

Turning to `Cc1ccc(N2CCN(S(=O)(=O)N3CCCCC3)CC2)c(C)c1`, the max response was 4.82%.

`C=C1C(=O)OC2C1CCC1(C)C(O)CC=C(C)C21` (stereo not given): the molecule was classed as inactive.

On to `C=CCc1ccc(OC(C)Cc2ccc(OC)c(OC)c2)c(OC)c1` (stereo not given), for which the max response was -6.99%.

With `CCOc1ccc(S(=O)(=O)N2CCCCCC2)c2ccccc12`, the outcome was inactive.

In the case of `CC1(C)CC[C@]2(C(=O)O[C@@H]3O[C@H](CO)[C@@H](O)[C@H](O)[C@H]3O)CC[C@]3(C)C(=CCC4[C@@]5(C)CC[C@H](O[C@@H]6O[C@H](C(=O)O)[C@H](O)[C@H](O)[C@H]6O)C(C)(C)C5CC[C@]43C)[C@@H]2C1` (stereo not given in full), the max response was -2.05%.

Take `O=C(NCc1cccs1)c1cc2nc(-c3ccco3)cc(C(F)(F)Cl)n2n1`: the max response was -24.5%.

For the next experiment, the system named is HACAT. The experiment can be described thus: qHTS assay to identify novel small-molecules to repurpose for Merkel cell carcinoma treatment (AID 1296009). Also: nearly all actives have a fitted effect of over 60% in size. The note with it: MCC and control cell lines, CellTiter-Glo viability, 72 h; at 44.8 µM (top of the series) unless noted. A digest of the protocol:
(§2)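 After compound transfer in DMSO, plates were kept 72 hr at 37 degree celsius. Luminescent ATP signal from CellTiter-Glo served as viability measure, normalized against DMSO and no-cell controls.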
On the technique in general: Quantitative high-throughput screening tests each substance at several concentrations.
In the case of `O=C(Nc1ncc([N+](=O)[O-])s1)c1ccccc1O`, the molecule was called inactive.

With `Cc1ccc(N2CCN(S(=O)(=O)N3CCCCC3)CC2)c(C)c1`, the molecule was called inactive.

Regarding `C=C1C(=O)OC2C1CCC1(C)C(O)CC=C(C)C21` (stereo not given), the molecule was classed as inactive.

For the molecule `C=CCc1ccc(OC(C)Cc2ccc(OC)c(OC)c2)c(OC)c1` (stereo not given), the call was inactive.

Consider `CCOc1ccc(S(=O)(=O)N2CCCCCC2)c2ccccc12`, for which the molecule was classed as inactive.

In the case of `CC1(C)CC[C@]2(C(=O)O[C@@H]3O[C@H](CO)[C@@H](O)[C@H](O)[C@H]3O)CC[C@]3(C)C(=CCC4[C@@]5(C)CC[C@H](O[C@@H]6O[C@H](C(=O)O)[C@H](O)[C@H](O)[C@H]6O)C(C)(C)C5CC[C@]43C)[C@@H]2C1` (stereo not given in full), the outcome is “inactive [at 17.4 µM]”.

Consider `O=C(NCc1cccs1)c1cc2nc(-c3ccco3)cc(C(F)(F)Cl)n2n1`, for which the molecule was classed as inactive.

The next experiment relates to NIH3T3. The description is as above. The note with it: MCC and control cell lines, CellTiter-Glo viability, 72 h; series mostly up to 44.8 µM. In a few lines:
as §2
In the case of `O=C(Nc1ncc([N+](=O)[O-])s1)c1ccccc1O`, the Potency entry is “inactive”.

As to `C=C1C(=O)OC2C1CCC1(C)C(O)CC=C(C)C21` (stereo not given), the Potency entry is “inactive”.

Consider `CCOc1ccc(S(=O)(=O)N2CCCCCC2)c2ccccc12`, for which the Potency result is “inactive”.

The subject of a further experiment is C33A. The experiment can be described thus: Primary qHTS to identify gynecologic anti-cancer compounds using libraries of approved drugs and bioactive compounds (AID 1345084). Also: nearly all actives have a fitted effect of over 55% in size. Also: potency is read from the fitted curve at half-maximal effect. The note with it: Gynecologic cancer cell panel viability, ATPlite luminescence, 48 h; series mostly up to 57.5 µM. In a few lines: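 Five-concentration response, 48 h; readout is ATP-driven luciferase luminescence.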
Turning to `Cn1ncc(Cl)c1-c1cc(C(=O)N[C@H](CN)Cc2cccc(F)c2)sc1Cl`, the Potency was 11.2 µM (active).

With `O=C(Nc1ncc([N+](=O)[O-])s1)c1ccccc1O`, the Potency result was “inactive”.

On to `Cc1ccc(N2CCN(S(=O)(=O)N3CCCCC3)CC2)c(C)c1`, for which the Potency entry was “inactive”.

With `C=C1C(=O)O[C@@H]2[C@H]1CC[C@H](C)C(CCC(=O)O)C2(C)O` (stereo not given in full), the Potency result was “inactive”.

In the case of `Cn1ncc(Cl)c1-c1cc(C(=O)NC(CN)Cc2ccc(F)c(F)c2)oc1Cl` (stereo not given), the Potency was 3.16 µM (active).

`C=C1C(=O)OC2C1CCC1(C)C(O)CC=C(C)C21` (stereo not given): the Potency result was “inactive”.

As to `C/C=C(\C)C(=O)O[C@H]1C=C(CO)C(=O)[C@H](OC(C)=O)[C@H]1C(C)C`, the Potency is 12.6 µM (active).

For `C=CCc1ccc(OC(C)Cc2ccc(OC)c(OC)c2)c(OC)c1` (stereo not given), the Potency entry was “inactive”.

Regarding `Cc1nc(Nc2cnn(C3CCNCC3)c2)nc2c1N(C)C(=O)c1cc3ccccc3cc1N2C`, the Potency entry is “inactive”.

Regarding `CCOc1ccc(S(=O)(=O)N2CCCCCC2)c2ccccc12`, the Potency result was “inactive”.

For the molecule `CC1(C)CC[C@]2(C(=O)O[C@@H]3O[C@H](CO)[C@@H](O)[C@H](O)[C@H]3O)CC[C@]3(C)C(=CCC4[C@@]5(C)CC[C@H](O[C@@H]6O[C@H](C(=O)O)[C@H](O)[C@H](O)[C@H]6O)C(C)(C)C5CC[C@]43C)[C@@H]2C1` (stereo not given in full), the Potency entry was “inactive”.

Regarding `O=C(NCc1cccs1)c1cc2nc(-c3ccco3)cc(C(F)(F)Cl)n2n1`, the Potency entry was “inactive”.
